# HT1080 IDH1KD tx – kills HT-1080 cells with IDH1 knockdown. AID 686971. Potency, µM (series often up to 46.1 µM), without a hit: at the highest dose activity, negative = toxicity, actives largely listed as cytotoxic. HT-1080 IDH1 knockdown viability, ATP luminescence, 48 h. 360,000 tested, 2% active;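 note: potency is the fitted concentration of half-maximal effect; 0% = DMSO wells and -100% = cell-free medium wells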
#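 Knockdown cells (IDH1KD HT-1080) received compounds 2 h after plating at 750 cells/well and were kept 48 h at 37 °C in 5% FBS RPMI. A CellTiter-Glo luminescence read gave % activity for curve fitting.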
# TDP1 cell CPT – growth inhibition of DT40 Tdp1-/-;hTDP1 cells with camptothecin (screen for TDP1 inhibitors); 420,000 tested, 12% active; chicken DT40 Tdp1-/-;hTDP1 cells + 20 nM CPT, ATP luminescence, 48 h; AID 686979; Potency, µM (titrated, usually from 46.2 µM), inactives show at the highest dose activity change, negative = growth inhibition, hits mostly inhibitors; note: potency is the fitted concentration of half-maximal effect; nearly all actives have a fitted effect of over 55% in size
#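 Chicken DT40 Tdp1-/- cells complemented with human TDP1, 400 cells/well, exposed to compounds plus 20 nM camptothecin for at least 48 h at 37 C; viability read as ATP content by CellTiter-Glo luminescence.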
# HT1080NT lethal – kills 2HG-producing HT-1080-NT fibrosarcoma cells; HT-1080-NT fibrosarcoma viability, CellTiter-Glo ATP luminescence, 48 h; Potency, µM (highest dose often 46.1 µM), for inactives: at the top dose activity, negative = less viability, hits mostly cytotoxic; 360,000 tested, 1.6% active;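 note: NT is the 2HG producing partner of a matched IDH1 knockdown line; potency is the fitted concentration of half-maximal effect; 0% = DMSO-treated cells and -100% = media-only wells without cells; nearly all actives have a fitted effect of over 55% in size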
#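 750 cells/well, RPMI + 5% FBS; 2 h settle, compound pin-transfer, 48 h at 37 degrees C. CellTiter-Glo 10 min RT, luminescence. Normalized to DMSO and media-only wells.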
# TDP1 cell noCPT – qHTS for Inhibitors of human tyrosyl-DNA phosphodiesterase 1 (TDP1): qHTS in cells in absence of CPT; 420,000 tested, 15% active; Potency, µM (top dose mostly 46.2 µM), for the others: top-dose activity change, negative = growth inhibition, hits mostly inhibitors; AID 686978, 2013; DT40 Tdp1-/- hTDP1 cells, no CPT, ATP luminescence, 48 h; note: potency is the fitted concentration of half-maximal effect; nearly all actives have a fitted effect of over 55% in size
#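 Camptothecin absent (DMSO only). Human TDP1-complemented DT40 knockout cells, 400 cells/well, 37 °C for minimum 48 hr; ATP measured via CellTiter-Glo, 30 min dark incubation, luminescence.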
# IL1B secr inh – inhibitors of inflammasome signaling (IL-1 beta secretion) | activity change, % at 57.5 µM | THP-1 LPS/ATP IL-1B secretion, AlphaLISA, 16 h; hits give low values | 360,000 tested, 4.7% active; in the data active = activity change below about -50%; inconclusive = mostly about -30% to -49%
#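 Secreted IL-1B measured by AlphaLISA bead assay after 16 h compound exposure of THP-1 cells; compounds (final up to 57.5 uM) added 1 h before LPS (250 ng/mL) and ATP (1.25 mM) stimulation; lower signal means less secretion.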
# Starred values were filed as active, the others as inactive; i = inactive; u = inconclusive; x = not tested or not shown; [ ] = another dose, or the depositor's remark. An excerpt weighted towards active compounds, which were near 19% of everything screened. Unless noted, calls come from the whole dose curve; as a rule, active = well fitted curve in the direction sought with a large enough effect; inconclusive = small, poorly fitted or top-dose-only effect, or another doubt; inactive = no such curve, though single readings can be large; an effect the other way counts as inactive or inconclusive. Unless noted, % is set by controls: 0 for no effect and ±100 for the full control effect.
SMILES,HT1080 IDH1KD tx,TDP1 cell CPT,HT1080NT lethal,TDP1 cell noCPT,IL1B secr inh
COc1ccc(-c2c(C)nn3c(N4CCN(c5cc(Cl)ccc5C)CC4)cc(C)nc23)cc1OC,x,-3%,x,u,x
COc1ccc(NC(=O)COc2cccc3c2CCN(C)C3=O)c(OC)c1,0%,13µM*,-1%,u,0
COc1ccc(COc2cc(-c3cccc(OC)c3)nc3ccc(NC(=O)c4ccc(C)cc4)cc23)cc1,13µM*,u,13µM*,13µM*,72
COc1cc(C=C2CCCC(=Cc3ccc(OCC4CO4)c(OC)c3)C2=O)ccc1OCC1CO1 (stereo not given),u,5.8µM*,16µM*,3.7µM*,-105*
CN(C)CC(=O)Nc1cc(C(F)(F)F)ccc1Cl,28%,1%,29%,-5%,4
Cc1ccc(Cc2c(-c3cccc(Br)c3)nc3ccc(Br)cn23)cc1,4%,-14%,0%,-8%,16
O=C(O)c1ccccc1C(=O)N1CCN(c2ncccn2)CC1,12%,-12%,12%,-13%,32
CCOC(=O)c1ccccc1NS(=O)(=O)c1ccc(OCC)cc1,2.2µM*,7.9µM*,7.1µM*,13µM*,8
CCCN(CCC)C(=O)Cn1c(=O)n(CCCCCC(=O)NCc2ccc3c(c2)OCO3)c(=O)c2sccc21,x,u,x,-16%,x
COc1ccccc1NC(=O)c1sc2nc3c(cc2c1N)CN(Cc1ccccc1)CC3,x,15µM*,x,u,x
COc1ccc2ccccc2c1C(=O)/C=C\c1ccoc1,-17%,u,-24%,u,-56*
O=C(CSc1n[nH]c(-c2ccccc2)n1)Nc1ncccn1,15%,11%,9%,-10%,-7
COc1ccc(NC(=O)N2CCCC3(CCN(C(=O)c4cccc(F)c4)CC3)C2)cc1,x,-2%,x,-23%,x
O=C(CNC(=S)N(Cc1ccccc1)Cc1cccnc1)NC1CCCCC1,-2%,-7%,0%,u,-3
COc1ccc(CCC(=O)NC2CC(=O)N(c3ccc(OC)cc3)C2)cc1 (stereo not given),x,-21%,x,1%,x
O=C1OCC2=C1C(c1cccc(Cl)c1)CC(=O)N2c1ccc(C(F)(F)F)cc1 (stereo not given),x,-6%,x,1%,x
CCC(=O)Nc1ccc(NC(=O)CSc2nnnn2-c2cccnc2)cc1C,23%,0%,2%,-10%,-4
COC(=O)C1=C(C)NC(C)=C(C(=O)OCC(C)C)C1c1ccccc1[N+](=O)[O-] (stereo not given),26µM*,6.5µM*,16µM*,5.2µM*,-65*
CCOc1ccccc1NC(=O)c1oc2ccccc2c1NC(=O)C1CCCO1 (stereo not given),9%,16µM*,16%,9.2µM*,-1
CCOc1ccc(NC(=O)CN(c2ccc(C)cc2)S(=O)(=O)c2cccs2)cc1,x,5%,x,22%,x
COc1cc(N/N=C(\C)c2ccc(O)c(C)c2)nc(-c2ccccc2)n1,u,u,21µM*,u,-59*
O=C(NC(c1ccccc1)C(Cl)Cl)c1ccccc1 (stereo not given),5%,-11%,8%,-8%,8
CC(=O)c1c(C)n(-c2ccc(Cl)cc2)c2ccc(OC(=O)COc3ccccc3)cc12,x,-22%,x,-15%,x
Cc1cc(OC(C)C(=O)N(Cc2ccco2)C2CCS(=O)(=O)C2)cc(C)c1Cl (stereo not given),12%,u,0%,21µM*,-28
Cn1nc(C(F)(F)F)c(-c2ccc(F)cc2)c1NC(=O)Nc1ccc(F)cc1,u,16µM*,23µM*,15µM*,x
SMILES,HT1080 IDH1KD tx,TDP1 cell CPT,HT1080NT lethal,TDP1 cell noCPT,IL1B secr inh
CCCn1c(=O)c2sccc2n2c(CCCC(=O)Nc3ccc(Oc4ccccc4)cc3)nnc12,x,10µM*,x,15µM*,x
O=C1NC[C@H](CCCCN2C[C@@H](Cc3ccccc3)N(Cc3ccccc3)C(=O)C2=O)N(CCC2CCCCC2)C1=O,9%,-4%,12%,u,u
CCCOc1ccccc1C(=O)N1CCC(c2nc3ccccc3s2)CC1,x,23µM*,x,10µM*,x
Cc1ccccc1-n1nc2c(c1NC(=O)C1CC1)CS(=O)(=O)C2,11%,-10%,9%,-3%,15
COc1ccc(C(=O)Nc2cccc(S(=O)(=O)NC3=NCCCCC3)c2)cc1,-2%,-28%,-1%[9.24 µM],-27%,21
COC(=O)C1=C(C)NC(C)=C(C(=O)OC(C)C)C1c1cccc2nonc12 (stereo not given),-16%,u,5%,u,-12
COC(=O)[C@@]12C[C@@H](CC(=O)NCc3cccs3)C(=O)N(Cc3ccco3)C1=CCC(C)(C)C2,-1%,u,-3%,18µM*,u
CCn1cc(C(C)NC(=O)COc2ccc(Cl)cc2C)c(C)n1 (stereo not given),u,u,-1%[9.24 µM],21µM*,7
CCN(CC)S(=O)(=O)c1cccc(-c2cn3cc(C)ccc3n2)c1,-29%,21µM*,-16%,18µM*,-22
O=C(Nc1cccc(Cl)c1)C1C2CCC3C(CCC21)C3(Cl)Cl (stereo not given),u,u,u,16µM*,-72*
Cc1csc(Sc2ccc(C(=O)OCC(=O)Nc3ccc(OC(F)(F)F)cc3)cc2[N+](=O)[O-])n1,-5%,-14%,0%,u,-10
CCOC(=O)c1ccc(Nc2c(-c3ccc(O)c(OC)c3)nc3nc[nH]n23)cc1,x,12µM*,x,16µM*,x
Cc1ccc(-c2cn(-c3cccc(Cl)c3)c(S(=O)(=O)CC(=O)Nc3cccc(C)c3)n2)cc1,x,16µM*,x,u,x
Cc1noc(C)c1-c1nc(NC2CC2)c2ccccc2n1,x,0%,x,u,x
CCOC(=O)c1nc(Nc2ccc(C)cc2)c2ccccc2n1,-21%,21µM*,-21%,13µM*,u
CN(CC(=O)Nc1ccc(Cl)c(C(F)(F)F)c1)C(=O)c1cccc2cccnc12,-4%,u,0%,23µM*,-26
Cc1ccc([N+](=O)[O-])cc1NC(=O)CCSc1ccc(Cl)cc1,-17%,-15%,2%,-33%,0
Cc1nc2ncnn2c(C)c1Cc1c(Cl)cccc1Cl,5%,-29%,3%,u,14

# Compound activity as filed in PubChem BioAssay.
